# FLuc counter = qHTS profiling assay for firefly luciferase inhibitor/activator using purifed enzyme and Km concentrations of substrates (counterscreen for miR-21 project) | Potency, µM (titrated, usually from 57.5 µM), hits mostly inhibitors | AID 588342, 2011 | purified FLuc, Km substrates, luminescence inhibition | 6.9% of 360,000 active | Luciferin 4-monooxygenase (Photinus pyralis), P08659; note: nearly all actives have a fitted effect of over 55% in size
# Target sequence (P08659 whole entry, looked up): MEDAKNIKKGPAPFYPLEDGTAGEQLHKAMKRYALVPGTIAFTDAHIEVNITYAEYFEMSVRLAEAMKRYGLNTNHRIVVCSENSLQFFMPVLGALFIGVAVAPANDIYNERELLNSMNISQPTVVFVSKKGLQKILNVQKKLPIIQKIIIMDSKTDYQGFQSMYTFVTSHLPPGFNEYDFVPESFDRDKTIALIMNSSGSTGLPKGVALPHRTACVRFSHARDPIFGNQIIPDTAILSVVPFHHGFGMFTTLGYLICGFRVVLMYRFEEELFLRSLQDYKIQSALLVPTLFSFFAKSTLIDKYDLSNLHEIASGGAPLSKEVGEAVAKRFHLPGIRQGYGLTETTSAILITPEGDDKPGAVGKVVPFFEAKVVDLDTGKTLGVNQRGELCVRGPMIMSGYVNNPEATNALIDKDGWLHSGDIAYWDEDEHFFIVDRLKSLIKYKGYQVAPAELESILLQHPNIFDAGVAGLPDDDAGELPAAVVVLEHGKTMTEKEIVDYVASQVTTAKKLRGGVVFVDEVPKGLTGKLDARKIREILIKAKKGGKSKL
#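 Purified P. pyralis luciferase (10nM final) with 10uM D-luciferin and 10uM ATP (Km levels) in 50mM Tris acetate pH 7.5, 10mM Mg acetate, 0.01% Tween-20, 0.05% BSA; qHTS 6-point titration, ~60 µM downward; luminescence read.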
# Rab9 promoter act = qHTS Assay for Rab9 Promoter Activators | Huh7 Rab9 promoter-luciferase reporter, luminescence, 24 h | Potency, µM (doses to about 9.22 µM), actives largely listed as activators | 2.8% of 320,000 active; note: nearly all actives have a fitted effect of over 60% in size
#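 Huh7 cells stably carrying Rab9 promoter–luciferase reporter, plated 1500 cells/well, compound added after 2 h and incubated 24 h at 37 °C; luciferase luminescence then read after 10 min with detection reagent.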
# SMN2 splice enh = qHTS Assay for Enhancers of SMN2 Splice Variant Expression; HEK293 SMN2-luciferase splicing reporter, luminescence, 30-36 h; Potency, µM (doses to about 46.1 µM), hits mostly activators; 2.8% of 210,000 active; AID 1458, 2008; note: nearly all actives have a fitted effect of over 55% in size
#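 qHTS luciferase splicing reporter: luminescence rises when SMN2 exon 7 is included in transfected HEK293 cells. Compound exposure lasted 30-36 h at 37C, with 4.5 mM final sodium butyrate as control, followed by a ONE-Glo read.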
# ELG1 genotox = qHTS screen for small molecules that induce genotoxicity in human embryonic kidney (HEK293T) cells expressing luciferase-tagged ELG1; HEK293T ELG1-luciferase reporter, luminescence, 16 h; Potency, µM (doses to about 46 µM), most hits filed as activators; 1.3% of 330,000 active; note: nearly all actives have a fitted effect of over 60% in size
#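 16 hr compound incubation (37 °C, 5% CO2) of HEK293T cells carrying luciferase-tagged ELG1; luciferase then measured by ONE-Glo luminescence after 30 min at RT.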
# NPC1 prom act = qHTS Assay for NPC1 Promoter Activators. 2.4% of 320,000 active. Huh7 NPC1 promoter luciferase reporter, 24 h. Potency, µM (series often up to 9.22 µM), actives largely listed as activators; note: nearly all actives have a fitted effect of over 60% in size
#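 Luminescence from an NPC1 promoter-driven luciferase reporter in stably transfected Huh7 cells was measured after 24 h compound treatment at 37 °C, followed by 10 min ambient incubation with luciferase detection reagent.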
# Numbers stand for hits; - = inactive; ? = inconclusive; . = no result given; [ ] = dose if it differs, or a comment. Shown are actives, neighbours in structure and some others; about 7.4% of the full set was active somewhere. Calls come from the whole dose curve; as a rule, active = well fitted curve in the direction sought with a large enough effect; inconclusive = small, poorly fitted or top-dose-only effect, or another doubt; inactive = no such curve, though single readings can be large; an effect the other way counts as inactive or inconclusive.
SMILES,FLuc counter,Rab9 promoter act,SMN2 splice enh,ELG1 genotox,NPC1 prom act
Cc1ccc(C(=O)/C=C/Nc2ccc3c(c2)OCO3)cc1,0.27µM,0.71µM,?,?,0.71µM
COc1ccc(-c2nc(Cn3c(SCc4ccc(C)cc4)nc4cccnc43)c(C)o2)cc1OC,6µM,.,.,.,.
Cc1cnc(NC(=O)c2cc3c(s2)CCCC3)s1,0.27µM,0.71µM,?,?,?
CCCn1c2ccccc2c2cnn(CC(=O)NCc3ccccc3Cl)c(=O)c21,-,.,.,.,.
O=C(Nc1cccc2ccccc12)c1ccccc1,13.5µM,3.55µM,-[9.22 µM],?,?
Cc1c(C(=O)NCc2ccccc2)oc2ccc(S(=O)(=O)N3CCC(C)CC3)cc12,-,.,-,.,.
COc1ccc2c(c1)c(=O)oc1cc(OCC(=O)NCC3CCC(C(=O)O)CC3)ccc12 (stereo not drawn),11µM,-,.,-,-
O=C(Cc1ccccc1[N+](=O)[O-])NCc1ccc2c(c1)OCO2,?,1.8µM,-,?,?
Cc1nn2cc(-c3ccccc3)nc2s1,4.3µM,1µM,10µM,?,0.35µM
O=C(NCCc1ccccc1)c1ccc2c(c1)OCCO2,0.13µM,0.0032µM,.,?,0.016µM
CC1=NOC(=O)/C1=C\c1ccc(-c2cc(Cl)ccc2Cl)o1,?,-,-,-,-
Cc1cnc(NC(=O)CCc2ccccc2)s1,?,-,.,?,-
O=C(N/N=C/c1ccco1)c1cc2ccccc2o1,17µM,-,.,-,-
C/C(=N/NS(=O)(=O)c1ccccc1)c1ccc(Cl)cc1,-,-,-,-,-
COc1ccc(N(C(=O)c2snc(C(N)=O)c2N)C(C(=O)NCc2ccc(F)cc2)c2ccc(O)cc2)cc1 (stereo not drawn),-,-,.,-,-
Cc1cc(OCc2nc(-c3cccs3)no2)cc(C)c1Cl,?,-,-,-,-
O=C(O)c1cccc(N/N=C/c2ccc(-c3ccccc3)cc2)c1,0.0757µM,0.0282µM,0.199µM,0.146µM,0.0251µM
CC(=O)c1c(C)[nH]c(C(=O)Nc2cccc(C)n2)c1C,8.5µM,0.45µM,.,1.6µM,0.35µM
COC(=O)C1C(O)CC[C@H]2CN3CCc4c([nH]c5ccccc45)C3C[C@H]12 (stereo partly drawn),.,.,-,.,.
Cc1cc(C(F)(F)F)nc(-n2cc(-c3cccc(N)c3)nn2)n1,-,-,.,-,-
CCOc1ccccc1CNC(=O)CCCN1C(=O)COc2ccc(C)cc21,-,.,-,.,.
CCOC(=O)c1sc(NC(=S)NC(=O)C2CC2)cc1C,-,-,.,?,-
COc1ccccc1C(=O)OCC(=O)N1CCC(Cc2ccccc2)CC1,17µM,-,.,-,-
COc1ccc(-n2nc([N+](=O)[O-])c(=NCc3ccco3)n2O)cc1,?,1.41µM,.,?,3.55µM
O=C(Nc1nc(-c2cccnc2)cs1)c1ccc([N+](=O)[O-])cc1,-,-,.,-,-
SMILES,FLuc counter,Rab9 promoter act,SMN2 splice enh,ELG1 genotox,NPC1 prom act
Cc1cc(C)c2c(CC(=O)NNC(=O)c3ccccc3)coc2c1,-,-,.,-,-
COc1cccc(/C=N/Nc2nn3cnnc3c3ccccc23)c1O,-,-,-,-,-
C=CCOc1cccc(CNc2cccc(C(=O)O)c2)c1,9.5µM,?,.,-,?
COCC(=O)Nc1cc(Cl)ccc1C,-,-,-,-,-
O=C1C(C=Nc2ccc(F)cc2)=C(O)c2ccccc21,0.269µM,0.794µM,.,?,0.355µM
O=S(=O)(c1ccc(OCc2nc3ccccc3s2)c(Cl)c1)N1CCOCC1,-,?,-,9.2µM,?
COc1ccc(-c2cc(-c3ccccc3)nc3c2COc2ccccc2-3)cc1,-,.,-,.,.
O=C(Nc1cnc2ccccn2c1=O)c1ccc(Cl)cc1Cl,1.7µM,0.28µM,1.6µM,?,0.32µM
COC(=O)c1sc(Nc2ccccc2)nc1C,19µM,?,-,?,?
CCn1c(/C=N/c2nc3ccccc3n2C)nc2ccccc21,-,-,-,-,-
CC(=O)c1c(C)nc(-c2ccc(Cl)cc2)nc1N,6.7µM,3.2µM,10µM,4.1µM,3.5µM
CCOC(=O)c1c(C)[nH]c(C(=O)NNC(=O)c2ccccc2)c1C,6.7µM,1.8µM,11µM,?,0.56µM

# Screening data (PubChem BioAssay)
